Columns and labels:
Assay in all cases: log2 ratio of Biotin-Ahx-Ub-VS probe labelling (fragment/DMSO); higher = less target engagement (more negative = stronger competition), active = hit call of the paper (q ≤ 0.05, log2 ratio ≤ -1)
Conditions in all cases: compound concentration: 200 uM; treatment time: 3 h
[1] = target: USP34 (UniProt Q70CQ2)
Procedure, shortened: (§1)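 Global-median-normalised Spectronaut label-free quantities were compared by unpaired t-test, and values are average log2 ratios of fragment over vehicle. Only proteins with ≥2 unique peptides were used. HEK293T lysate (495 µg per sample) was treated in triplicate with fragment at 200 µM or vehicle for 3 h and then with Biotin-Ahx-Ub-VS at 0.5 µM final for 1 h. Labelled DUBs were then NeutrAvidin-enriched, digested with LysC and trypsin, and run by diaPASEF LC-MS/MS.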

[2] = target: T1, USP36 (UniProt Q9P275)
T1 sequence (whole entry): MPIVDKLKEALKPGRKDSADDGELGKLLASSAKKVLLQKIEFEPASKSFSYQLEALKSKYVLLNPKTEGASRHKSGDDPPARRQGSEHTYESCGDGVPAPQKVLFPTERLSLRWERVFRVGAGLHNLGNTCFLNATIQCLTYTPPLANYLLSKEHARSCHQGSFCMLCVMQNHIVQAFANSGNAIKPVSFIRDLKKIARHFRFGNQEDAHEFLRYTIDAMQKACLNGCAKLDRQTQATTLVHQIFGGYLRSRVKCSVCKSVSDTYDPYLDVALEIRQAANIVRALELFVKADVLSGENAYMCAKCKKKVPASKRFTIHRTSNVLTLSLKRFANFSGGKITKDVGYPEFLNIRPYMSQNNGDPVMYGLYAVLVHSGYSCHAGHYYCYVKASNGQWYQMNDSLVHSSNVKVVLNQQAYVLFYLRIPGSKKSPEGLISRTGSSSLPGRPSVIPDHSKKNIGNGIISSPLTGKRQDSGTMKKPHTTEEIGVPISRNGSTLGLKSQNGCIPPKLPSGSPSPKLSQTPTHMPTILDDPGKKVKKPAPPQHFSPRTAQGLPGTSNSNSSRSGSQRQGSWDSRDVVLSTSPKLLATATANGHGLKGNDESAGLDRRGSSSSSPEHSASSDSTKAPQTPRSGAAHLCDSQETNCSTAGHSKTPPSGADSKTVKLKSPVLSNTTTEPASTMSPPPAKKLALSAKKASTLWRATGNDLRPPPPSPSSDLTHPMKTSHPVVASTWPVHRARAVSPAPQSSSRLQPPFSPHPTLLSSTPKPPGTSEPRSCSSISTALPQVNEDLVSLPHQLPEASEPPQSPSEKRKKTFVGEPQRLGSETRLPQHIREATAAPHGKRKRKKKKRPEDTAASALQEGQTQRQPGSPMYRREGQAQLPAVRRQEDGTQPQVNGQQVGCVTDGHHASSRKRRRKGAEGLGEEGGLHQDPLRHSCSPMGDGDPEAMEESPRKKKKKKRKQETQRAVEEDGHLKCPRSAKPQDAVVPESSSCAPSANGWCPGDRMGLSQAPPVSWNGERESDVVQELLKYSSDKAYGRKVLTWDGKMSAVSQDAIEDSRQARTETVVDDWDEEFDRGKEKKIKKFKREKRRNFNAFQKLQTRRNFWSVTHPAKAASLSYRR
Procedure, shortened: as §1

[3] = target: T2, USP38 (UniProt Q8NB14)
T2 sequence (whole entry): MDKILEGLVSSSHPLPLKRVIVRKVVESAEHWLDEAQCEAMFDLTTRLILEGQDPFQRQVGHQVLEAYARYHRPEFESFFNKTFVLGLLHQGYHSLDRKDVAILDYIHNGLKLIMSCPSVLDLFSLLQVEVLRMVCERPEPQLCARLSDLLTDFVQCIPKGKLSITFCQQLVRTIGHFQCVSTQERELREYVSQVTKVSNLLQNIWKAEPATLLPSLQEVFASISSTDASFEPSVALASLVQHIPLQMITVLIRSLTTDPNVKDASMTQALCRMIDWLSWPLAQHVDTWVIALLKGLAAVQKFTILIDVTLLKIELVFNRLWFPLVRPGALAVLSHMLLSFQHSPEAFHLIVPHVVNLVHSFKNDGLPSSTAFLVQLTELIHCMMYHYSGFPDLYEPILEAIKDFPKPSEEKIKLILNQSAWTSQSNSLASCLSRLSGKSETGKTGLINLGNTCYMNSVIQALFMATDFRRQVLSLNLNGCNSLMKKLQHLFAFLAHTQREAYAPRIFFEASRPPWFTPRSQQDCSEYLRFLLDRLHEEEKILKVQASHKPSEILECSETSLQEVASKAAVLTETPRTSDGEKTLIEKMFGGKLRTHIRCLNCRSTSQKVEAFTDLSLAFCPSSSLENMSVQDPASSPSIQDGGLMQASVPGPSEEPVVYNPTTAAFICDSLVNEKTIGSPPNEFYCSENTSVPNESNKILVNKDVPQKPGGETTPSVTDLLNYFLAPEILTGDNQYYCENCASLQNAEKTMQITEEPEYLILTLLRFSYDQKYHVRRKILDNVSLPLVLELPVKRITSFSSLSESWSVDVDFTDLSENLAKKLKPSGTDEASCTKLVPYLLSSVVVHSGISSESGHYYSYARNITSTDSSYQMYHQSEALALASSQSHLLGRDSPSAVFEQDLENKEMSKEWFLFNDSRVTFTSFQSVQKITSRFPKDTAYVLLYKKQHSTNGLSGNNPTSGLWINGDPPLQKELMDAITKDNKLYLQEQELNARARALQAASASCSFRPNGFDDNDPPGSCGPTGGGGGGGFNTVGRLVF
Procedure, shortened: as §1

[4] = target: T3, USP39 (UniProt Q53GS9)
T3 sequence (whole entry): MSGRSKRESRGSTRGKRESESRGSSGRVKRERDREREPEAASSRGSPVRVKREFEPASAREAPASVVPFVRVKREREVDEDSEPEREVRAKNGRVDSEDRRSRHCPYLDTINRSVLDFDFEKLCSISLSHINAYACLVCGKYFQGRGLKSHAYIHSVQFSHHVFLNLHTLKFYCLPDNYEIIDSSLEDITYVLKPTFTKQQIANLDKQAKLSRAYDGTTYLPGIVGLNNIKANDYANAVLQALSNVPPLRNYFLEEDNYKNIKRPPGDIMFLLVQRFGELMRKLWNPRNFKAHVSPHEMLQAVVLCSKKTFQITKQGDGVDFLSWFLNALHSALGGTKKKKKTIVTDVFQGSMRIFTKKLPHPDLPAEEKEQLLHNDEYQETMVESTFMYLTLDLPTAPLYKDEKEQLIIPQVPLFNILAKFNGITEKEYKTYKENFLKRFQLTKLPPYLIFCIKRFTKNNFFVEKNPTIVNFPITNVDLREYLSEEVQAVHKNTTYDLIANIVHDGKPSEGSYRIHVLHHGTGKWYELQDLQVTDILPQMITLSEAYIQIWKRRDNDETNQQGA
Procedure, shortened: as §1

[5] = target: T4, USP4 (UniProt Q13107)
T4 sequence (whole entry): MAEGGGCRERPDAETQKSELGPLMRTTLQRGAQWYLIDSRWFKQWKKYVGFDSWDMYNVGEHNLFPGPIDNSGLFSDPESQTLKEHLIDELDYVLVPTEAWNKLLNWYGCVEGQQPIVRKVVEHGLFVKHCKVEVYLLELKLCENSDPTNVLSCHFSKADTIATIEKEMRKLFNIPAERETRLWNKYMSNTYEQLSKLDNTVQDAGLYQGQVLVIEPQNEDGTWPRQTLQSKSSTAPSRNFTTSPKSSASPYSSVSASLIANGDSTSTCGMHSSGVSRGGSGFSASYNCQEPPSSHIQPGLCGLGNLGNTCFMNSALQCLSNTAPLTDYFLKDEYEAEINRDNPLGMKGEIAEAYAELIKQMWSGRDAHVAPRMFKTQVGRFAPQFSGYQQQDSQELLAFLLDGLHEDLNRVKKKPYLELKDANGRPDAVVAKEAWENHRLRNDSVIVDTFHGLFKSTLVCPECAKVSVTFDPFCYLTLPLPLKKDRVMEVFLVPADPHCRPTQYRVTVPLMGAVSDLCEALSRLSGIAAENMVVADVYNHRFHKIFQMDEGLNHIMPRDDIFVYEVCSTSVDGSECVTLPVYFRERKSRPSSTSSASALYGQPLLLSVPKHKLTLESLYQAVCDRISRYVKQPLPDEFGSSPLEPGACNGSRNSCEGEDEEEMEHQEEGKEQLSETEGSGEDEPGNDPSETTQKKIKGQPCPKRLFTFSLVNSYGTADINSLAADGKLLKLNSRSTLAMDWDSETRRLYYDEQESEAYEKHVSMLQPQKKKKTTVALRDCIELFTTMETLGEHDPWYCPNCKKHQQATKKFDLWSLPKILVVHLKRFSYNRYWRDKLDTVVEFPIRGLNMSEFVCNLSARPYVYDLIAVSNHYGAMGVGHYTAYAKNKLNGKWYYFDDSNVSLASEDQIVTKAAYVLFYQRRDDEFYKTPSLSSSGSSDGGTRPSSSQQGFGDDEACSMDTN
Procedure, shortened: as §1

Measured: log2 ratio of Biotin-Ahx-Ub-VS probe labelling

Chain of USP34 (Q70CQ2 whole entry, the tested form may be a part): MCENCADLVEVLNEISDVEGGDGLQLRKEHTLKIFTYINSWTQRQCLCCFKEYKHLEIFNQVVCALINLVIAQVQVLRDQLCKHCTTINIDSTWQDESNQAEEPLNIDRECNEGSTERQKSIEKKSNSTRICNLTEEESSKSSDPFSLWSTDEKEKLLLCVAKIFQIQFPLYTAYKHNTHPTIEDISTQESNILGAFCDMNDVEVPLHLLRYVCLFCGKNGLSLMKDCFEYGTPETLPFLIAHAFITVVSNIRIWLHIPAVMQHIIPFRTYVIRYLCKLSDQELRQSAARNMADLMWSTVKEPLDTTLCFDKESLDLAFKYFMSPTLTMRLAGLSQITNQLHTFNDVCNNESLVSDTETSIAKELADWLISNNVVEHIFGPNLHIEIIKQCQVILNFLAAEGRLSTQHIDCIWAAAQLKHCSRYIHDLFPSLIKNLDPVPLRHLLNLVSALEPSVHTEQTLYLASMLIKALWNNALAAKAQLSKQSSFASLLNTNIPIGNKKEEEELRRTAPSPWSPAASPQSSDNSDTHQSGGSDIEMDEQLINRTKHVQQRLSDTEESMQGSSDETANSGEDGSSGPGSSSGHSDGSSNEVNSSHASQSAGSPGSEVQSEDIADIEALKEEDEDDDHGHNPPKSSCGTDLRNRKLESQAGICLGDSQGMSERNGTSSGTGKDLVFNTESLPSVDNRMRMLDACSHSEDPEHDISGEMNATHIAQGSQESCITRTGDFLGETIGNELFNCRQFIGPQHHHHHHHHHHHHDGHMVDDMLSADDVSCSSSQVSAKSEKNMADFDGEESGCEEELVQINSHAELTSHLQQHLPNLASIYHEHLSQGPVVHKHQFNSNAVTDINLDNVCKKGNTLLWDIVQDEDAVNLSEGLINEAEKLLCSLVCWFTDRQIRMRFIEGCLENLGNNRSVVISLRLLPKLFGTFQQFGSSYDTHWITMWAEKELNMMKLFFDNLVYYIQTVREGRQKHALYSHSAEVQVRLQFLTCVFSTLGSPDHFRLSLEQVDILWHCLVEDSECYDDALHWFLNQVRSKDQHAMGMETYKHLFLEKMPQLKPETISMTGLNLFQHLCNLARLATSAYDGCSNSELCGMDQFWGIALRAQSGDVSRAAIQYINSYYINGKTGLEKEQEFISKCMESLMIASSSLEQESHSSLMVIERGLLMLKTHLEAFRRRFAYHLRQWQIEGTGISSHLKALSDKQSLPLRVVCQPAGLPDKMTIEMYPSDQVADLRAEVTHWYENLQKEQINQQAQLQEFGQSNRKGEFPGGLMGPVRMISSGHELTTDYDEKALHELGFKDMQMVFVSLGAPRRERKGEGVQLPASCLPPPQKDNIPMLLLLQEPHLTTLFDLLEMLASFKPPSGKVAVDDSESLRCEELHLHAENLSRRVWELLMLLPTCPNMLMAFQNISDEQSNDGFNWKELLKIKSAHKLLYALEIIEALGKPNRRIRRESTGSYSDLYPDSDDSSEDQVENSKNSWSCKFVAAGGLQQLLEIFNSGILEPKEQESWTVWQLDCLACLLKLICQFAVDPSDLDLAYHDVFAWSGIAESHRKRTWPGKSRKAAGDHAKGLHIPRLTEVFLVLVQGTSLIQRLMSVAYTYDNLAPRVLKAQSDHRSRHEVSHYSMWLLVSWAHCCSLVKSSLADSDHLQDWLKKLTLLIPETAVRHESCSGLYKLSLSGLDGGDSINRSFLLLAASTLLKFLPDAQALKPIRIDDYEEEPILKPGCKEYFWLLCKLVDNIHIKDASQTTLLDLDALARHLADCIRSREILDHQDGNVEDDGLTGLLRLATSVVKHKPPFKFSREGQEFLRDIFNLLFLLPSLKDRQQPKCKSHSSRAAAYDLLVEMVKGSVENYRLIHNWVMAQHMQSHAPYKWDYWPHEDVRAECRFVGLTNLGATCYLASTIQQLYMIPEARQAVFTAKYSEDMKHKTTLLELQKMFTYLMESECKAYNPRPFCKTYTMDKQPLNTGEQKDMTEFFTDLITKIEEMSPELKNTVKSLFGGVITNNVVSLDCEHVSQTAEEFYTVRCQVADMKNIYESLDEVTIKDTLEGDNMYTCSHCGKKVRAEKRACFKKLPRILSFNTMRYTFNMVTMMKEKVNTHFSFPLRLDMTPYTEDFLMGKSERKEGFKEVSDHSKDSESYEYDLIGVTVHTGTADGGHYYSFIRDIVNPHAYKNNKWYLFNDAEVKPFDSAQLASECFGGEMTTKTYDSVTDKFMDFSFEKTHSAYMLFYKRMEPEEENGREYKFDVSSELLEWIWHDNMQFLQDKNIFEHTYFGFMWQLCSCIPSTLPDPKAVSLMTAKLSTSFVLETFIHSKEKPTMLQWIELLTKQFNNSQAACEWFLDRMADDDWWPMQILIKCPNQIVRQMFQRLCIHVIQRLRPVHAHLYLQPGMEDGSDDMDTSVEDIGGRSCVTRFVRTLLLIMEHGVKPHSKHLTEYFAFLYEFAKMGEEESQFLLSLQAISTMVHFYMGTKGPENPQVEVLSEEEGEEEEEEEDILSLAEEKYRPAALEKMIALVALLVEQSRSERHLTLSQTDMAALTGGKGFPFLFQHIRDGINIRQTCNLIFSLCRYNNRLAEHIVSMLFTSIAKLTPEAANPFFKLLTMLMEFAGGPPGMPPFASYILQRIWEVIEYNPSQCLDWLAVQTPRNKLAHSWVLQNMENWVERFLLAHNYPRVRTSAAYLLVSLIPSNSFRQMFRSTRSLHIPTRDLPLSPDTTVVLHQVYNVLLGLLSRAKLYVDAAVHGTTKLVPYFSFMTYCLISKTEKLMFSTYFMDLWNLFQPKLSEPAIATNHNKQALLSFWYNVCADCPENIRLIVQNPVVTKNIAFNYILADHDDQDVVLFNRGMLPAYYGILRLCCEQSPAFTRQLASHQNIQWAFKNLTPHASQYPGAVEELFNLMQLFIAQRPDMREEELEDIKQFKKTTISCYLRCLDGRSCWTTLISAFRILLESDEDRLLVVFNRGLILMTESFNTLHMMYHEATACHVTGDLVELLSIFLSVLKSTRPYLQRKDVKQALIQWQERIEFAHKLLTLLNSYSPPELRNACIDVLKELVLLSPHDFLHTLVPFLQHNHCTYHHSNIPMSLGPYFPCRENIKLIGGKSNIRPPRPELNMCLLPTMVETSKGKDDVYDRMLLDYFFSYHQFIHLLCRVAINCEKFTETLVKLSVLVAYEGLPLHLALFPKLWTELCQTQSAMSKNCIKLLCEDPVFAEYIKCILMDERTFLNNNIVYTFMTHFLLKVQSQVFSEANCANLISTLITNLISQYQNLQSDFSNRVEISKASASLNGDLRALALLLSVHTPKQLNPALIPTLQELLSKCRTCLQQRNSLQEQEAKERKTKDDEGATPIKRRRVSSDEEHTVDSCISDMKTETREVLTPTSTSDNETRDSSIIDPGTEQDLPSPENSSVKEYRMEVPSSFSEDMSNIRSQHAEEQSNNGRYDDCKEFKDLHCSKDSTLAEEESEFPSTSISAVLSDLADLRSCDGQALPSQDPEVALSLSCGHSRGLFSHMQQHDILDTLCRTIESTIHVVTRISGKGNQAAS

O=C(CCl)N1CCC(C(O)c2ccc(F)cc2)CC1 (stereo not given)
inactive: [1] -0.0791 | [2] 0.299 | [3] 0.282 | [4] 0.453 | [5] 0.032

From the supplement of paper PMC11732987, “Enantioselective OTUD7B fragment discovery through chemoproteomics screening and high-throughput optimisation” (Communications Chemistry, 2025)
